Screens (PubChem BioAssay)
The list is not random: actives were taken first. Their share in the collection is about 10%.
MCF10A rereplic: induces DNA re-replication in MCF 10a normal breast cells. AID 624296. 350,000 compounds, 2.9% hits. Potency, µM (doses to about 46.1 µM), hits mostly activators. MCF 10A DNA re-replication, Hoechst nuclear intensity, 48 h; further: nearly all actives have a fitted effect of over 50% in size
RORgamma inh: ROR gamma (mouse) transcription inhibition; P51450; Drosophila S2 Gal4-RORgamma UAS-luciferase reporter, 20 h; Potency, µM (series often up to 53.6 µM), usual class: inhibitors; 310,000 compounds, 5.4% hits; further: nearly all actives have a fitted effect of over 60% in size
Target sequence (P51450 whole entry, looked up, the tested form may be a part): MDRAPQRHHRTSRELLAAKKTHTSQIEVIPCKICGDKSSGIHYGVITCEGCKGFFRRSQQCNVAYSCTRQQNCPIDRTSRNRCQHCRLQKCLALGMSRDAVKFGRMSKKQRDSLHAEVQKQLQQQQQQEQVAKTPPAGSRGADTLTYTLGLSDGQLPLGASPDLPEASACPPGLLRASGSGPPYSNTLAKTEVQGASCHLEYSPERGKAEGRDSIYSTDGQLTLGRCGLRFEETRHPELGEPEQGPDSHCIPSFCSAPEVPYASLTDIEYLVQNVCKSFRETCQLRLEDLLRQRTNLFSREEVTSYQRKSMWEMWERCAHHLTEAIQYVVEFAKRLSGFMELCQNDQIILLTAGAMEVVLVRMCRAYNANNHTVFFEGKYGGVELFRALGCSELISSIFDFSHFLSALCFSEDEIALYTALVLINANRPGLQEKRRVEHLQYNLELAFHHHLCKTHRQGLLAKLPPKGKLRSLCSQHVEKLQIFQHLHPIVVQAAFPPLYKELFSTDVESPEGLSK
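A Gal4/UAS one-hybrid system in insect cells: metallothionein-promoter Gal4–ROR gamma fusion plus Photinus luciferase reporter. Copper sulfate 700 uM final, 20 hr ambient incubation, luminescent detection after 10 min with reagent.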
ELG1 repair inh: inhibitors of ELG1-dependent DNA repair in HEK293T cells; Potency, µM (doses to about 46.1 µM), most hits filed as inhibitors; 330,000 compounds, 2.3% hits; HEK293T ELG1-luciferase reporter, luminescence, 16 h; DNA damage induced by 5-fluorouridine; further: nearly all actives have a fitted effect of over 55% in size
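5-Fluorouridine DNA damage + compound/DMSO, 2,000 cells/well, 16 h, 37 °C/5% CO2. ONE-Glo, 30 min RT, luminescence. Readout = decrease in reporter signal.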
VP16 counter: Gal4-VP16 reporter inhibition counter-screen; Drosophila S2 Gal4-VP16 UAS-luciferase, luminescence, 20 h; Potency, µM (series often up to 53.6 µM), hits mostly inhibitors; 310,000 compounds, 3.5% hits; AID 2546;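 further: Gal4-VP16 expression switched on by copper sulfate through the metallothionein promoter; nearly all actives have a fitted effect of over 50% in size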
SW480 rereplic: induces DNA re-replication in SW480 colon adenocarcinoma cells. SW480 DNA re-replication, Hoechst DNA content imaging, 48 h. 340,000 compounds, 1.8% hits. Potency, µM (series often up to 46.1 µM), most hits filed as activators; further: nearly all actives have a fitted effect of over 55% in size
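Image-based DNA-content assay: after two days of treatment, nuclei were labelled with the DNA dye Hoechst and imaged, and hits were compounds raising the count of nuclei showing high fluorescence intensity.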
Each line names hits and unclear results; the compound was inactive in the other large screens. The call rests on the fitted dose curve; in most records, active means well fitted curve in the direction sought with a large enough effect; inconclusive means small, poorly fitted or top-dose-only effect, or another doubt; inactive means no such curve, though single readings can be large; an effect the other way counts as inactive or inconclusive.

Cn1c(=O)c(C(=O)COC(=O)c2cc(-c3ccco3)nc3ccccc23)c(N)n(CC2CC2)c1=O	RORgamma inh inconclusive, ELG1 repair inh 6.51µM, SW480 rereplic 16.4µM
CC(C)Nc1nc(NNc2nc(Cl)nc(NC(C)(C)C)n2)nc(NC(C)C)n1	MCF10A rereplic inconclusive, RORgamma inh 0.398µM, VP16 counter 1.78µM
COc1ccc(C(=O)NCC(=O)OCC(=O)Nc2cc([N+](=O)[O-])ccc2F)cc1	ELG1 repair inh inconclusive
Cc1cc(C)nc(NC(=NCCc2c[nH]c3ccccc23)NC(=O)Nc2cccc([N+](=O)[O-])c2)n1	ELG1 repair inh 5.2µM, VP16 counter inconclusive, SW480 rereplic inconclusive
O=C(Cc1cccs1)NCc1ccc(Cl)cc1	none
COc1cccc(/C=C2\CCc3ccccc3C2=O)c1	RORgamma inh 11µM, ELG1 repair inh inconclusive, VP16 counter 11µM
COc1ccc([C@@H]2C[C@H]3CN(Cc4ccccc4OC)C(=O)[C@]34CCCN24)cc1C	ELG1 repair inh inconclusive
COc1ccc(-c2csc3ncnc(N4CCN(S(=O)(=O)c5ccc(C)cc5)CC4)c23)cc1	ELG1 repair inh 21µM (no result: RORgamma inh, VP16 counter)
CC1CCC(NC(=O)COC(=O)CCC(=O)c2ccc(Cl)s2)CC1 (stereo not given)	none (no result: RORgamma inh, VP16 counter)
Cc1csc(NC(=O)CSc2nnc(-c3cc(C)on3)o2)n1	RORgamma inh 14µM, VP16 counter 14µM
CC1CCCCC1NC(=O)COC(=O)c1c2c(nc3ccccc13)/C(=C/c1ccco1)CC2 (stereo not given)	MCF10A rereplic 16.4µM, ELG1 repair inh inconclusive, SW480 rereplic 14.6µM
Cc1ccc(/C=C/C(=O)c2nc3ccccc3[nH]2)cc1	MCF10A rereplic inconclusive, RORgamma inh 6.3µM, ELG1 repair inh inconclusive, VP16 counter inconclusive, SW480 rereplic inconclusive
Cc1cccnc1NC(=S)NC(=O)c1cccs1	RORgamma inh 4µM, ELG1 repair inh inconclusive, VP16 counter 10µM, SW480 rereplic inconclusive
S=c1[nH]nc(-c2ccco2)n1-c1ccccc1Cl	RORgamma inh 6.3µM, ELG1 repair inh inconclusive, VP16 counter 18µM
CN(C(=O)COc1ccc(Oc2ccccc2)cc1)C1CCS(=O)(=O)C1 (stereo not given)	none
COc1ccccc1/C=N/NC(=S)NCc1ccco1	RORgamma inh 2µM, VP16 counter 11µM
C=C(CCO)C1=CCN(S(=O)C(C)(C)C)[C@@H]1CCO (stereo not given in full)	none (no result: RORgamma inh, ELG1 repair inh, VP16 counter)
Oc1ccc(Nc2ncnc3ccccc23)cc1	VP16 counter inconclusive
Cc1ccc(NC(=O)c2ccc(-c3nn(C)c(=O)c4ccccc34)cc2)cc1	ELG1 repair inh inconclusive
Cn1c(=O)n(C)c2cc(NC(=O)CSc3ccccc3)ccc21	ELG1 repair inh inconclusive
O=[N+]([O-])c1cc2c(cc1/C=N/n1c(-c3ccccc3)n[nH]c1=S)OCO2	RORgamma inh 5.6µM, VP16 counter inconclusive
O=C(O)Cn1cc(/C=N/NC(=O)c2cc3cc(Br)ccc3o2)c2ccccc21	none
CC(=O)c1cnc(Nc2cccc(C)c2)s1	ELG1 repair inh inconclusive, VP16 counter inconclusive
COc1ccc(Cl)cc1NC(=O)CN(C)C(=O)c1n[nH]c2ccccc12	ELG1 repair inh 8.2µM (no result: RORgamma inh, VP16 counter)
CC(C)Cn1c(N)c(C(=O)COC(=O)c2c(O)c(Cl)cc(Cl)c2Cl)c(=O)n(C)c1=O	MCF10A rereplic inconclusive (no result: RORgamma inh, VP16 counter)
COc1cccc(C2=Nn3c(nnc3-c3ccc(OC)c(OC)c3)SC2)c1	none (no result: MCF10A rereplic, ELG1 repair inh, SW480 rereplic)
COc1ccc(-c2csc3nc(C)nc(N4CCN(c5ccc(C(C)=O)cc5)CC4)c23)cc1OC	ELG1 repair inh 13µM
CC(=O)Nc1ccc(NC(=O)COc2cc(O)c3c(c2)OC(C)(C)CC3=O)cc1	none
COc1cccc(CN2CC(C(=O)NCCn3cccn3)CCC2=O)c1 (stereo not given)	none
CN1CCN(c2ccccc2NC(=O)c2ccc(-c3ccc(Cl)cc3Cl)o2)CC1	MCF10A rereplic inconclusive, ELG1 repair inh 20.6µM, SW480 rereplic inconclusive
O=C(NCCN1CCOCC1)C1CCC(CNS(=O)(=O)c2ccc(Cl)cc2)CC1 (stereo not given)	MCF10A rereplic 16µM
O=C(CC12CC3CC(CC(C3)C1)C2)N/N=C\c1ccc[nH]1	RORgamma inh 7.9µM, VP16 counter 16µM
CCNC(=O)CSc1nnc(-c2cccc(S(=O)(=O)N(CC)CC)c2)n1CCc1ccccc1	ELG1 repair inh inconclusive
Cc1ccc(N2C(=O)N(CC(=O)Nc3cccc(C)c3C)C(=O)C2C)cc1 (stereo not given)	ELG1 repair inh inconclusive (no result: RORgamma inh, VP16 counter)
COc1cc(C(=O)NC(=S)Nc2ccc(N3CCCC3)cc2)cc(OC)c1OC	RORgamma inh 7.94µM, VP16 counter 4.47µM
COc1ccccc1C(=O)Nc1ccc2c(c1)n(C)c(=O)n2C	ELG1 repair inh inconclusive (no result: RORgamma inh, VP16 counter)
O=C(/C=C/c1ccccc1)NCCc1ccccc1	ELG1 repair inh inconclusive
CSCCC1NC(=O)N(CC(=O)Nc2cccc3ccccc23)C1=O (stereo not given)	none
O=C(c1ccc(S(=O)(=O)NCC2CCCO2)cc1)N1CCN(c2ccccc2F)CC1 (stereo not given)	none
CC(=O)C1=C(C)NC(SCC(=O)c2ccc(Cl)cc2)=C(C#N)C1c1ccco1 (stereo not given)	RORgamma inh inconclusive, ELG1 repair inh inconclusive, VP16 counter inconclusive
CC(C)Cn1nc(C(=O)NCc2ccccc2CN2CCCC2)c2ccccc2c1=O	none (no result: RORgamma inh, VP16 counter)
C=CCNC(=S)NNC(=O)c1ccccc1	RORgamma inh inconclusive, VP16 counter inconclusive
COc1cccc(C(=O)NCC(=O)OCC(=O)C(C)(C)C)c1	RORgamma inh 2.5µM, ELG1 repair inh inconclusive
COc1cccc(N2C(=O)/C(=C\c3cccs3)NC2=S)c1	RORgamma inh 10µM, ELG1 repair inh inconclusive, VP16 counter inconclusive
Cc1ccccc1NC(=S)N/N=C/C(C)c1ccccc1 (stereo not given)	RORgamma inh 1.8µM, VP16 counter 8.9µM
CCN(CC)c1ccc2cc(S(=O)(=O)c3ccc(Cl)cc3)c(=O)oc2c1	MCF10A rereplic inconclusive, SW480 rereplic 18µM
CC(=O)N(C)c1ccc(NS(=O)(=O)c2cccc3nsnc23)cc1	none (no result: RORgamma inh, VP16 counter)
CCc1nnc(NC(=O)CSc2nnc(-c3ccccc3NC(=O)c3ccccc3)o2)s1	MCF10A rereplic inconclusive, RORgamma inh 2.2µM, VP16 counter 3.5µM, SW480 rereplic inconclusive
c1c2c(cc3sc(N4CCCCC4)nc13)OCO2	RORgamma inh 10µM, ELG1 repair inh inconclusive, VP16 counter 11µM
Cc1occc1C(=O)N1CCCC(Nc2ccc(C(C)C)cc2)C1 (stereo not given)	MCF10A rereplic inconclusive
CCn1cc(C(=O)NCc2ccc3c(c2)OCO3)c(=O)c2cc(S(=O)(=O)N(C)C)ccc21	ELG1 repair inh 16µM
Cc1ccc(S(=O)(=O)NCCC(=O)Nc2ccc(Cl)c(Cl)c2)cc1C	RORgamma inh inconclusive, VP16 counter 11µM
NC(=O)c1ccc[n+]([C@@H]2O[C@H](COP(=O)([O-])OP(=O)(O)OC[C@H]3O[C@@H](n4cnc5c(N)ncnc54)[C@@H](O)[C@@H]3O)[C@@H](O)[C@@H]2O)c1	none (no result: ELG1 repair inh)
